# Test results from PubChem BioAssay (NCI).
# About 79,000 compounds went through this panel and 15% of them were active in at least one assay; those are over-represented in the sample as a whole. A number with no mark means an inactive call. The source made the active and inactive calls. Rule as the data show it: active = growth inhibition above about 70%; inactive = the rest.
# Experiment: NCI Yeast Anticancer Drug Screen. Data for the rad52 strain (AID 147);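 also: 0% = growth of vehicle-treated control cultures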
# Details: S. cerevisiae rad52 mutant growth inhibition; at 11.0 µM; stronger effect = higher value
# Outline: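 Inhibition of yeast growth, referenced to vehicle controls, was the measured output for a strain with defective DNA damage repair.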
row,Structure (SMILES),growth inhibition
1,CC(CN(C)C)C(=O)/C=C/c1ccc(Cl)c(Cl)c1 (configuration not stated),29%
2,CCCCCCNCCCNc1c2cc(OC)ccc2nc2cccc([N+](=O)[O-])c12,73% (active)
3,NC(=S)N1N=C2c3ccccc3CC[C@H]2[C@@H]1c1ccc(Cl)cc1,39%
4,C/C(=N/NC(=S)Nc1ccccc1C)c1ccccn1,15%
5,O=C1/C(=C/c2ccc(Cl)c(Cl)c2)CNC/C1=C\c1ccc(Cl)c(Cl)c1,27%
6,CC(C)OP(=O)(OC(C)C)C(=NCCO)NNc1ccc([N+](=O)[O-])cc1,14%
7,N#CCC(=O)N/N=C(\c1ccccc1)C(c1ccccc1)C1(O)C(=O)Nc2c(Cl)ccc(Cl)c21 (configuration not stated),3%
8,CC(C)(CN1CCCCC1)C(=O)CC(SCCS(=O)(=O)O)c1ccccc1 (configuration not stated),25%
9,COC1=CCC23C(=O)C=CC(=O)C2(C1)C(=O)c1ccccc1C3=O (configuration not stated),12%
10,CCCCN(CCCC)c1ccc(N=Nc2ccc(S(=O)(=O)O)cc2)cc1,40%
11,c1ccc2nc3c(nc2c1)sc1ccccc13,95% (active)
12,O=C1c2ccccc2-c2ccc(N=Cc3ccccc3)cc21,10%
13,CNC(=S)N/N=C(/C)CCC/C(C)=N/NC(=S)NC,64%
14,Nc1ccc(/C=C/c2ccc3cccnc3c2)cc1,-1%
15,COc1ccc2c3c1OC(C)C31CC(=O)CCC1CC2 (configuration not stated),4%
16,CCOC(=O)Nc1ccc(C)c(NC(=O)OCC)c1,15%
17,CCN(CC)CCNc1ccc2nc(C)n3c4ccc(OC)cc4c(=O)c1c23,58%
18,C[N+](C)([O-])CCCNc1c2ccccc2nc2cccc([N+](=O)[O-])c12,94% (active)

row,Structure (SMILES),growth inhibition
1,O=C(c1cc(=O)c2ccc(O)cc2o1)c1ccc(Cl)cc1Cl,8%
2,CCCNC(=O)OCc1c(COC(=O)NCCC)c(-c2ccc(Cl)c(Cl)c2)n2c1CCC2,-5%
3,O=C(Cc1ccccc1)NN1C(=O)C(Cl)C1c1cc(Br)cc(Br)c1O (configuration not stated),92% (active)
4,CCOC(=O)C(Cc1c2ccccc2cc2ccccc12)(NC(C)=O)C(=O)OCC,-4%
5,O=[N+]([O-])/C=C/c1cc2ccc3ccccc3c2[nH]1,83% (active)
6,Fc1ccc(Nc2ccc3ccccc3c2)cc1,-3%
7,O=S1(=O)CCC2=CC(C(F)(F)F)=CC(C(F)(F)F)=CN21,71% (active)
8,O=C(Cc1ccccc1)NNc1nc(NNC(=O)c2ccncc2)nc(Nc2ccc([N+](=O)[O-])cc2)n1,68%
9,CCCCS/C(=C(/C#N)C(N)=O)c1cc2c([nH]1)CCCC2,33%
10,O=C(O)c1ccccc1C(=O)OC1CCc2ccccc2C1 (configuration not stated),0%
11,CCOC(=O)/C(=C\c1cccc(C)c1)C(C)=O,67%
12,NC(=S)N/N=C1\c2ccccc2CCC1CCC1(O)CCc2ccccc2C1=O (configuration not stated),55%
13,Cc1cccc2c(Cl)c3cccc(C)c3nc12,8%
14,CC(C)OC(=O)NNc1c(Cl)cc(Cl)cc1Cl,2%
15,Nc1ccc2c(c1)C(=O)c1c(F)cccc1-2,17%
16,N#CSCC1COc2ccccc2O1 (configuration not stated),-26%
17,Cc1ccc(S(=O)(=O)NC(=O)C2C(=O)CC3(CCCCC3)CC2=O)cc1,-34%
18,CC1=NN(C(=O)c2ccccc2O)C(=O)/C1=C/c1ccco1,76% (active)

# Same assay, conditions: S. cerevisiae rad52 mutant growth inhibition; at 33.0 µM; stronger effect = higher value
row,Structure (SMILES),growth inhibition
1,CC(CN(C)C)C(=O)/C=C/c1ccc(Cl)c(Cl)c1 (configuration not stated),73% (active)
2,CCCCCCNCCCNc1c2cc(OC)ccc2nc2cccc([N+](=O)[O-])c12,93% (active)
3,NC(=S)N1N=C2c3ccccc3CC[C@H]2[C@@H]1c1ccc(Cl)cc1,48%
4,C/C(=N/NC(=S)Nc1ccccc1C)c1ccccn1,17%
5,O=C1/C(=C/c2ccc(Cl)c(Cl)c2)CNC/C1=C\c1ccc(Cl)c(Cl)c1,76% (active)
6,CC(C)OP(=O)(OC(C)C)C(=NCCO)NNc1ccc([N+](=O)[O-])cc1,31%
7,N#CCC(=O)N/N=C(\c1ccccc1)C(c1ccccc1)C1(O)C(=O)Nc2c(Cl)ccc(Cl)c21 (configuration not stated),9%
8,CC(C)(CN1CCCCC1)C(=O)CC(SCCS(=O)(=O)O)c1ccccc1 (configuration not stated),34%
9,COC1=CCC23C(=O)C=CC(=O)C2(C1)C(=O)c1ccccc1C3=O (configuration not stated),54%
10,CCCCN(CCCC)c1ccc(N=Nc2ccc(S(=O)(=O)O)cc2)cc1,89% (active)
11,c1ccc2nc3c(nc2c1)sc1ccccc13,94% (active)
12,O=C1c2ccccc2-c2ccc(N=Cc3ccccc3)cc21,68%
13,CNC(=S)N/N=C(/C)CCC/C(C)=N/NC(=S)NC,64%
14,Nc1ccc(/C=C/c2ccc3cccnc3c2)cc1,11%
15,COc1ccc2c3c1OC(C)C31CC(=O)CCC1CC2 (configuration not stated),2%
16,CCOC(=O)Nc1ccc(C)c(NC(=O)OCC)c1,21%
17,CCN(CC)CCNc1ccc2nc(C)n3c4ccc(OC)cc4c(=O)c1c23,75% (active)
18,C[N+](C)([O-])CCCNc1c2ccccc2nc2cccc([N+](=O)[O-])c12,96% (active)

row,Structure (SMILES),growth inhibition
1,O=C(c1cc(=O)c2ccc(O)cc2o1)c1ccc(Cl)cc1Cl,90% (active)
2,CCCNC(=O)OCc1c(COC(=O)NCCC)c(-c2ccc(Cl)c(Cl)c2)n2c1CCC2,29%
3,O=C(Cc1ccccc1)NN1C(=O)C(Cl)C1c1cc(Br)cc(Br)c1O (configuration not stated),93% (active)
4,CCOC(=O)C(Cc1c2ccccc2cc2ccccc12)(NC(C)=O)C(=O)OCC,-6%
5,O=[N+]([O-])/C=C/c1cc2ccc3ccccc3c2[nH]1,88% (active)
6,Fc1ccc(Nc2ccc3ccccc3c2)cc1,17%
7,O=S1(=O)CCC2=CC(C(F)(F)F)=CC(C(F)(F)F)=CN21,89% (active)
8,O=C(Cc1ccccc1)NNc1nc(NNC(=O)c2ccncc2)nc(Nc2ccc([N+](=O)[O-])cc2)n1,59%
9,CCCCS/C(=C(/C#N)C(N)=O)c1cc2c([nH]1)CCCC2,40%
10,O=C(O)c1ccccc1C(=O)OC1CCc2ccccc2C1 (configuration not stated),18%
11,CCOC(=O)/C(=C\c1cccc(C)c1)C(C)=O,91% (active)
12,NC(=S)N/N=C1\c2ccccc2CCC1CCC1(O)CCc2ccccc2C1=O (configuration not stated),86% (active)
13,Cc1cccc2c(Cl)c3cccc(C)c3nc12,42%
14,CC(C)OC(=O)NNc1c(Cl)cc(Cl)cc1Cl,6%
15,Nc1ccc2c(c1)C(=O)c1c(F)cccc1-2,69%
16,N#CSCC1COc2ccccc2O1 (configuration not stated),72% (active)
17,Cc1ccc(S(=O)(=O)NC(=O)C2C(=O)CC3(CCCCC3)CC2=O)cc1,7%
18,CC1=NN(C(=O)c2ccccc2O)C(=O)/C1=C/c1ccco1,92% (active)
